Source: PubChem (several laboratories)
PLCb3 inh = PLC-beta3 (human) inhibition, primary screen. Purified PLC-beta3, fluorogenic substrate, fluorescence. 0.18% of 370,000 active. inhibition, % at 12.2 µM. AID 720704. Q01970; in the data active = inhibition above about 11%
Target sequence (Q01970 whole entry, looked up): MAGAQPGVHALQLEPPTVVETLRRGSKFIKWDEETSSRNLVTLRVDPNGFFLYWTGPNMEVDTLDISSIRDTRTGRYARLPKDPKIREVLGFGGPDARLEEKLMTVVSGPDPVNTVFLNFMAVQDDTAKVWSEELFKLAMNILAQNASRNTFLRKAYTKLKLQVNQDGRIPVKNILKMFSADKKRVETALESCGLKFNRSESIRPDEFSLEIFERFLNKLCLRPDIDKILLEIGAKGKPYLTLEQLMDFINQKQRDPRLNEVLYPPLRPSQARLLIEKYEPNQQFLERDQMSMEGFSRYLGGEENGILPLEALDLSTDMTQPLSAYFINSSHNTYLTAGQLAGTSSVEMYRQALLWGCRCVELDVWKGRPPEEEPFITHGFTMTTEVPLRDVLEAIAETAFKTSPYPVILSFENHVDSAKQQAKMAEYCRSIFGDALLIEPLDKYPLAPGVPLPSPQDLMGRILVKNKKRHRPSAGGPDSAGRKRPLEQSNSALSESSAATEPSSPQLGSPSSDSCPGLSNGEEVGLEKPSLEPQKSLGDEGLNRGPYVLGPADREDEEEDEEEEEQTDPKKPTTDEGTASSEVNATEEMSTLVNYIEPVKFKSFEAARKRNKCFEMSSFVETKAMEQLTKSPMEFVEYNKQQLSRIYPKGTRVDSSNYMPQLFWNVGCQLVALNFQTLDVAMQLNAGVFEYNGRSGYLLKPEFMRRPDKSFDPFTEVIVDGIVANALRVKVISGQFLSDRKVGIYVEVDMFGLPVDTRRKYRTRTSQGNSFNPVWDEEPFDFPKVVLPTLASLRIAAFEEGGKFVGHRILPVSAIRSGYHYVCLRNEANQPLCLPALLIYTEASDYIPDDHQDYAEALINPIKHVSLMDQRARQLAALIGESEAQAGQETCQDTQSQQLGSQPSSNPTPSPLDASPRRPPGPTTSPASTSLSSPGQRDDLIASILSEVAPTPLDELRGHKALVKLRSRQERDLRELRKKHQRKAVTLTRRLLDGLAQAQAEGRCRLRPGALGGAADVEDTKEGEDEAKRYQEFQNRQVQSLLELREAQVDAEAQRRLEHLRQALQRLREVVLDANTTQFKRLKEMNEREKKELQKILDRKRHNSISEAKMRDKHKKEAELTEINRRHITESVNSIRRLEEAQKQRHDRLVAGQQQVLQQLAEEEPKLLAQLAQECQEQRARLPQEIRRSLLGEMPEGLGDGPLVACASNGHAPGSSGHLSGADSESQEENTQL
PLC-gamma1 inh = inhibitors of human phospholipase C gamma1; AID 720700; purified PLC-gamma1, fluorogenic substrate, fluorescence; 0.84% of 370,000 active; inhibition, % at 12.2 µM; P19174; in the data active = inhibition above about 9.5%
Cardio protect = myocardial damage modulation in H9c2 cells | H9c2 cardiomyocytes, H2O2 injury protection, ATPLite, 2 h | protection from H2O2 cell death, % at 20 µM | 0.63% of 360,000 active | AID 588492;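 active = compounds giving at least 50% protection of heart cells from peroxide-induced death in the single-dose screen, raw or plate-pattern-corrected value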
FAS-TE inh = FAS thioesterase (human) inhibition. 0.67% of 360,000 active. inhibition, % at 15 µM. recombinant FAS-TE, OMFH fluorogenic substrate, fluorescence endpoint. P49327;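 active = compounds whose normalised, plate-corrected inhibition of enzyme fluorescence in the single-dose primary screen is 50% or more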
FAS-TE conf = FAS thioesterase (human) inhibition, confirmation; shares compounds with FAS-TE inh; recombinant FAS-TE, OMFH fluorogenic substrate, fluorescence; inhibition, % at 15 µM; 45% of 2,300 active;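 active = compounds inhibiting the enzyme by at least 50% at 15 µM in any one of the replicates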
A number is an active result; – = inactive; · = no result shown. This is a sample that favours compounds with a hit; in the whole collection about 2.2% have one here.

SMILES	PLCb3 inh	PLC-gamma1 inh	Cardio protect	FAS-TE inh	FAS-TE conf
CC12C(=O)N(c3ccc(OC(=O)c4ccco4)cc3)C(=O)C1C1c3ccccc3C2c2ccccc21 (stereo unspecified)	–	–	–	60	–
COc1ccc(C(CCN(Cc2ccc(OC)c(OC)c2)C(C)=O)c2ccccc2)cc1 (stereo unspecified)	–	–	–	–	·
Cc1ccc(C(=O)NCc2ccco2)cc1S(=O)(=O)Nc1cccc(C)c1C	–	–	–	–	·
Cc1sc2nc(CSCC(=O)Nc3ccc(C(F)(F)F)cc3)[nH]c(=O)c2c1C	–	–	–	–	·
Cc1ccc(C(=O)N2CCC3(CC2)Oc2ccc(F)cc2C(=O)C32CC(c3ccc(Cl)cc3)=NO2)s1 (stereo unspecified)	–	–	–	87	–
COc1ccc(-c2cc(C(=O)Nc3nc4ccccc4s3)c3ccccc3n2)cc1OC	–	–	–	82.2	–
Cc1cc(OCC(O)CN2CCc3ccccc3C2)ccc1Cl (stereo unspecified)	–	–	–	–	·
C[C@H](CO)N1C[C@H](C)[C@@H](CN(C)Cc2cccnc2)Oc2cc(-c3cccnc3)ccc2S1(=O)=O	–	–	–	–	·
CCCCC(=O)Nc1cc([N+](=O)[O-])ccc1F	–	–	–	–	·
Nc1c(Cl)cc(-c2csc(N3CCCC3c3nc4cc(Cl)c(N5CCCCC5)cc4n3CCOCCO)n2)cc1Cl (stereo unspecified)	–	–	–	70	–
O=C(c1ccc2c(c1)OCO2)N1CCC2(CC1)Oc1ccc(F)cc1C(=O)C21CC(c2cccnc2)=NO1 (stereo unspecified)	–	–	–	–	·
COCCNC(=O)Cn1nc(-c2ccccc2)c2ccccc2c1=O	–	–	–	–	·
Cc1ccc(/C=C/C(=O)O)cc1S(=O)(=O)NCC1CCCO1 (stereo unspecified)	–	–	–	–	·
O=C(c1ccc2c(c1)OCO2)N1CCC2(CC1)Oc1ccc(F)cc1C(=O)C21CC(c2ccccc2)=NO1 (stereo unspecified)	–	–	–	67	–
Cc1c(N=Cc2c(O)n(C)c(=O)c3ccccc23)c(=O)n(-c2ccccc2)n1C	·	·	–	–	·
COC(=O)[C@]12C[C@H](CC(=O)N3CCOCC3)C(=O)N(CCC3=CCCCC3)C1=C[C@H](C(C)C)O[C@@H]2C1CC1	–	–	·	·	·
N#Cc1ccc(Oc2ccc(-c3nc4ccccc4nc3-c3ccccc3)cc2)cc1C#N	–	–	–	70.3	–
CCC1Sc2ccccc2N(CC(=O)NCc2ccccc2OC)C1=O (stereo unspecified)	–	–	–	–	·
O=C(NCc1cn(-c2ccccc2)nc1-c1ccccc1)c1cccc([N+](=O)[O-])c1	–	–	–	51	–
CCOC(=O)c1c(NC(=O)CSc2nnc(-c3ccccc3C)n2C)sc(C(C)=O)c1C	–	–	–	59	68
C[C@H]1[C@@H](OC(=O)Nc2ccc(Br)cc2)CC[C@@]23CCCN2C(=O)CCC[C@@H]13	–	–	·	·	·
COc1ccc([N+](=O)[O-])cc1/C=N/NC(=O)CNC(=O)c1cccc(F)c1	–	–	–	70	75
Cc1cccc(NC(=S)/N=C(\N)Nc2nc(C)c3ccccc3n2)c1	–	–	–	59	–
CC(C)(C)c1ccc(CSc2nnc(-c3ccccn3)n2Cc2ccco2)cc1	–	–	–	53	–
COc1cc(-c2ccc(Nc3ccccc3C(=O)O)c(OC)c2)ccc1Nc1ccccc1C(=O)O	–	–	–	71.1	72.7
SMILES	PLCb3 inh	PLC-gamma1 inh	Cardio protect	FAS-TE inh	FAS-TE conf
CCN(CC(=O)NCc1ccc(F)cc1)C(=O)c1cccnc1SC	–	–	–	–	·
O=C(Nc1ccccc1C(=O)Nc1nnc(C(F)(F)F)s1)c1ccccc1	–	–	–	53	46
Cc1cc(-c2nnc(CSc3nnc(NC(=O)c4ccc(C(C)(C)C)cc4)s3)o2)ccc1[N+](=O)[O-]	–	–	–	75	–
CCOC1=C2CN(S(=O)(=O)c3ccccc3)[C@H](c3ccccc3)C[C@H]2n2c(=O)n(-c3ccccc3)c(=O)n2C1	–	–	–	80	–
C=CCNC(=O)CN1C(=O)c2cccc3cccc1c23	–	–	–	–	·
O=C(Oc1ccccc1C(=O)Nc1ccccc1)c1ccc(Br)c([N+](=O)[O-])c1	–	–	–	78	76
Cc1ccc(-c2nnc(Nc3ccc(C(=O)N(C)C)cc3)c3ccccc23)cc1S(=O)(=O)NCC1CCCO1 (stereo unspecified)	–	–	–	–	·
CCCN(CC1CC1)C(=O)c1oc(=O)c2ccccc2c1-c1ccc(C)cc1	–	–	·	·	·
Cc1cccc(C2=NN(c3ccc(Br)cc3)[C@@H](C(=O)N3CCOC3=O)[C@@H]2c2ccc([N+](=O)[O-])cc2)c1	–	–	–	85	–
COC(=O)[C@@]1(Cc2ccc(OC)cc2)[C@H]2c3cc(C(=O)N4CCCC4)n(Cc4ccsc4Br)c3C[C@H]2CN1C(=O)c1ccccc1	–	–	·	51	–
Cc1ccc(S(=O)(=O)N2CCCC2CNC(=O)c2ccccc2)cc1 (stereo unspecified)	–	–	–	–	·
O=c1[nH]c(-c2ccncc2)nc2ccccc12	–	–	–	–	·
COc1ccccc1NC(=S)N(CCCN(C)C)Cc1cc2cc3c(cc2[nH]c1=O)OCO3	–	–	–	–	·
CCc1ccc(NC(=O)c2cccc(NC3=NC4CS(=O)(=O)CC4S3)c2)cc1 (stereo unspecified)	–	–	–	–	·
COc1cccc(C2NC(=S)N(Cc3ccccc3)C(C)=C2C(C)=O)c1 (stereo unspecified)	–	–	·	·	·
O=C(NNS(=O)(=O)c1ccc([N+](=O)[O-])cc1)c1ccccc1	–	–	–	–	·
CC1CCN(S(=O)(=O)c2ccc(NC(=O)N3c4ccccc4Sc4ccccc43)cc2)CC1	–	–	–	62	–
CCCC(C)C1c2c(c(C)c(C)oc2=O)Oc2c(C)c(C)oc(=O)c21 (stereo unspecified)	–	–	–	59	56
O=C(COC(=O)c1cc([N+](=O)[O-])ccc1NCCO)Nc1cccc(S(=O)(=O)N2CCCC2)c1	–	–	–	70	69
CCC(=O)N1c2ccc(S(=O)(=O)N3CCN(c4ccc([N+](=O)[O-])cc4)CC3)cc2CC1C (stereo unspecified)	–	–	–	64	–
COc1ccc(-c2cc(C(=O)NCc3ccc(F)cc3)[nH]n2)c(C)c1	–	–	–	–	·
C[C@@H]1CCCCO[C@H](CN(C)C(=O)Nc2ccc3c(c2)OCO3)[C@@H](C)CN([C@H](C)CO)C(=O)c2cc(NS(=O)(=O)c3ccc(F)cc3)ccc2O1	–	–	–	–	·
COc1ccccc1C(=O)Nc1ccc(S(=O)(=O)N2CCc3ccccc32)cc1	–	–	–	51.0	–
CCOC(=O)CN(C(=O)COc1nc(-c2ccccc2)cc(C)c1C#N)c1ccccc1	–	–	–	59	–
COC(=O)C1CN(Cc2cn(Cc3ccc(C)cc3)nn2)CCS(=O)(=O)N1Cc1ccc(F)cc1 (stereo unspecified)	–	–	·	·	·
SMILES	PLCb3 inh	PLC-gamma1 inh	Cardio protect	FAS-TE inh	FAS-TE conf
CCCCC[C@@H](C)N1C[C@@H](COCc2ccccc2)Oc2cc(N3CCC[C@@H]3COC)ccc2S1(=O)=O	–	–	·	–	·
CCN1C(=O)/C(=C\N(C)C)S/C1=N\S(=O)(=O)c1ccc(C)cc1	–	–	–	–	·
COc1ccc([C@H]2CC(=O)C=C(c3ccc(Cl)c(C(F)(F)F)c3)C2)cc1	–	–	–	54	–
CCOC(=O)[C@H]1[C@H]2COc3ccc(Br)cc3[C@@H]2N2C(=O)c3ccc(C)cc3NC(=O)[C@@]12C	–	–	–	–	·
COc1ccc(CNC(=O)/C(C#N)=C2\N=C(NC(=O)c3cccs3)c3ccccc32)cc1	–	–	–	51	–
CCOC(=O)c1c(NC(=O)CSc2ncnc3ccccc23)sc(C(C)=O)c1C	–	–	–	50	–
